A short description of assay [1]: ATG_TAL_CIS: Attagene CIS-FACTORIAL HepG2 Assay for human TAL Basal Promoter (AID 2282966; active means hit-call score of the fitted dose curve at least 0.9, where 1 is the maximum; inactive means score below 0.9;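 further: background control endpoint measuring basal TAL promoter reporter mRNA not a specific factor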). The note with it: HepG2 Attagene cis-factorial TAL promoter reporter; actives raise or lower the signal. An outline of the steps:
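Steps: transfect HepG2 with multiple reporter transcription units; dose 24 h; isolate RNA, reverse-transcribe, PCR-amplify, label with 6-FAM, digest with HpaI; resolve by capillary electrophoresis. Bidirectional fitting against DMSO baseline.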

Assay [2] can be described thus: ATG_TGFb_CIS: Attagene CIS-FACTORIAL HepG2 Assay for human Transforming Growth Factor (TGF) (AID 2282967; active means hit-call score of the fitted dose curve at least 0.9, where 1 is the maximum; inactive means score below 0.9). Particulars: HepG2 Attagene CIS TGFb reporter, mRNA transcription; actives raise or lower the signal. An outline of the steps: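 Transient MRTU transfection of HepG2 (FuGene 6). Dose 24 h. TriZol RNA, oligo(dT) RT, PCR, 6-FAM primer extension, HpaI cut, CE. Bidirectional fit, DMSO = baseline.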

Assay [3] concerns the target Steroid hormone receptor ERR1 (Homo sapiens) (UniProt P11474). Kind of assay: ATG_ERRa_TRANS: Attagene TRANS-FACTORIAL HepG2 Assay for human Estrogen-Related Receptor alpha (ERRa) (AID 2282971). Particulars: HepG2 Attagene TRANS reporter, ERRa transactivation. Summed up:
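Signal gain relative to DMSO for an ERRa-Gal4 chimeric receptor, read as reporter mRNA by RT-PCR/capillary electrophoresis. Human HepG2 liver cells, transient multiplex reporter transfection, 24 h chemical exposure.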

Assay [4] is described as follows: ATG_M_19_TRANS: Attagene TRANS-FACTORIAL HepG2 Assay for M19 Transcription Factor (Internal Marker) (AID 2282974). The note with it: HepG2 Attagene TRANS-FACTORIAL M19 internal marker reporter. Summed up:
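Using RT-PCR and capillary electrophoresis, reporter mRNA from transiently transfected human HepG2 cells was quantified following 24 h exposure; activity was fitted in the positive direction against DMSO.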

In assay [5] the target is Estrogen-related receptor gamma (Homo sapiens) (UniProt P62508). Kind of assay: ATG_ERRg_TRANS: Attagene TRANS-FACTORIAL HepG2 Assay for human Estrogen-Related Receptor gamma (ERRg) (AID 2282977).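 Further: hits increase reporter signal over DMSO so potencies reflect activators.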 Particulars: HepG2 Attagene TRANS reporter, ERRg transactivation. An outline of the steps: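 HepG2 cells transiently transfected with multiplexed GAL4-UAS reporter units and chimeric NR-Gal4 constructs were exposed to test chemicals for 24 h. Reporter mRNA was measured by RT-PCR, 6-FAM primer extension, HpaI digestion and capillary electrophoresis; gain-of-signal versus DMSO.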

For assay [6], the target named is Glucocorticoid receptor (Homo sapiens) (UniProt P04150). Kind of assay: ATG_GR_TRANS: Attagene TRANS-FACTORIAL HepG2 Assay for human Glucocorticoid Receptor (GR) (AID 2282978).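 Further: activators score as hits since higher reporter transcript over DMSO is fitted.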 The note with it: HepG2 Attagene TRANS GR reporter, mRNA transcription. An outline of the steps:
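Exogenous NR-GAL4 fusion activity was assessed through induced GAL4-UAS reporter transcripts in transfected human HepG2 cells, quantified after 24 h by RT-PCR and fluorescent capillary electrophoresis with DMSO as baseline.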

Assay [7] has as its target Oxysterols receptor LXR-alpha (Homo sapiens) (UniProt Q13133). Briefly: ATG_LXRa_TRANS: Attagene TRANS-FACTORIAL HepG2 Assay for human Liver X Receptor alpha (LXRa) (AID 2282980). Particulars: HepG2 Attagene TRANS reporter, LXRa transactivation. Summed up: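 In this multiplexed TRANS system, compounds act on HepG2 cells carrying GAL4-UAS reporter units and a receptor-GAL4 fusion for 24 h. Induced reporter RNA is amplified, fluorescently labelled and sized by capillary electrophoresis, with DMSO as baseline.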

Assay [8] addresses Oxysterols receptor LXR-beta (Homo sapiens) (UniProt P55055). Briefly: ATG_LXRb_TRANS: Attagene TRANS-FACTORIAL HepG2 Assay for human Liver X Receptor beta (LXRb) (AID 2282981). Particulars: HepG2 Attagene TRANS GAL4-LXRb reporter, mRNA. Summed up:
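HepG2 cells transiently transfected with multiple reporter transcription units carrying chimeric NR-Gal4 proteins acting on GAL4-UAS reporters; compound exposure 24 h. Reporter mRNA quantified by RT-PCR, 6-FAM labelling, HpaI digestion and capillary electrophoresis; gain of signal versus DMSO.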

Assay [9] deals with Hepatocyte nuclear factor 4-alpha (Homo sapiens) (UniProt P41235). Briefly: ATG_HNF4a_TRANS: Attagene TRANS-FACTORIAL HepG2 Assay for human Hepatocyte Nuclear Factor 4 alpha (HNF4a) (AID 2282982). Particulars: HepG2 HNF4a transactivation reporter, mRNA readout. An outline of the steps: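 HepG2 cells transiently transfected with multiplexed GAL4-UAS reporter units responsive to chimeric NR-GAL4 proteins; compound exposure 24 h. Reporter mRNA quantified by RT-PCR, 6-FAM labelling, HpaI digestion and capillary electrophoresis; gain of signal versus DMSO baseline.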

Assay [10] can be described thus: ATG_M_32_TRANS: Attagene TRANS-FACTORIAL HepG2 Assay for M32 Transcription Factor (Internal Marker) (AID 2282984).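 Further: transcript level of a background control reporter unit measured by RT-PCR and capillary electrophoresis.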 The note with it: HepG2 Attagene TRANS M32 internal marker reporter. Summed up: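 HepG2 cells transiently transfected with multiple GAL4-UAS reporter transcription units, dosed for 24 hours; reporter mRNA quantified by RT-PCR, 6-FAM primer extension, HpaI digestion and capillary electrophoresis. Gain-of-signal fitted versus DMSO baseline; internal background-control marker.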

The target of assay [11] is Transcriptional activator Myb (Homo sapiens) (UniProt P10242). Kind of assay: ATG_Myb_CIS: Attagene CIS-FACTORIAL HepG2 Assay for human Myeloblastosis (Myb) Proto-Oncogene Transcription Factor (AID 2282986; active means hit-call score of the fitted dose curve at least 0.9, where 1 is the maximum; inactive means score below 0.9). The note with it: HepG2 Attagene CIS-FACTORIAL Myb reporter transcription; actives raise or lower the signal. An outline of the steps:
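In this HepG2 transient-transfection format, cis-regulated reporter mRNA is quantified 24 h post-dosing by RT-PCR with capillary electrophoresis, fitted bidirectionally to DMSO baseline.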

Assay [12] concerns the target Nuclear respiratory factor 1 (Homo sapiens) (UniProt Q16656). Kind of assay: ATG_NRF1_CIS: Attagene CIS-FACTORIAL HepG2 Assay for human Nuclear Respiratory Factor 1 (NRF1) Orphan Gene (AID 2282987; active means hit-call score of the fitted dose curve at least 0.9, where 1 is the maximum; inactive means score below 0.9). The note with it: HepG2 NRF1 cis-element reporter, Attagene multiplex; actives raise or lower the signal. Summed up:
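Using DMSO as baseline, gain- or loss-of-signal was fitted for reporter mRNA levels in HepG2 cells transiently transfected with cis-regulated reporter units. Samples were taken 24 h after dosing and read by RT-PCR with capillary electrophoresis.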

Assay [13] can be described thus: ATG_M_06_TRANS: Attagene TRANS-FACTORIAL HepG2 Assay for M06 Transcription Factor (Internal Marker) (AID 2282983).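 Further: reporter transcript level by RT-PCR then capillary electrophoresis fluorescence.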 Particulars: HepG2 Attagene TRANS M06 internal marker reporter. An outline of the steps:
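Internal-marker background readout from a multiplexed TRANS reporter system in HepG2; 24 h dosing; mRNA induction quantified by RT-PCR plus capillary electrophoresis fluorescence; DMSO as negative control and baseline.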

For assay [14], the target named is Estrogen receptor (Homo sapiens) (UniProt P03372). Kind of assay: ATG_ERa_TRANS: Attagene TRANS-FACTORIAL HepG2 Assay for human Estrogen Receptor alpha (ERa) (AID 2282970). The note with it: HepG2 Attagene TRANS ERa GAL4 reporter, mRNA. An outline of the steps:
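Multiplexed cell-based reporter format in HepG2: chimeric ERa-Gal4 protein drives GAL4-UAS reporter transcription. Fluorescent reporter mRNA quantified by capillary electrophoresis 24 hours after dosing; endpoint fitted as signal gain against DMSO.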

The target of assay [15] is X-box-binding protein 1 (Homo sapiens) (UniProt P17861). Briefly: ATG_Xbp1_CIS: Attagene CIS-FACTORIAL HepG2 Assay for human X-box Binding Protein 1 (XBP1) (AID 2282972; active means hit-call score of the fitted dose curve at least 0.9, where 1 is the maximum; inactive means score below 0.9). Particulars: HepG2 XBP1 cis-element reporter, Attagene multiplex; actives raise or lower the signal. An outline of the steps:
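Fluorescence-labelled cDNA fragments from reporter transcripts, separated by capillary electrophoresis, give the signal. Source: HepG2 cells transfected with promoter-driven reporter units, harvested 24 h post-dose. DMSO served as reference for bidirectional curve fitting.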

Assay [16] can be described thus: ATG_GAL4_TRANS: Attagene TRANS-FACTORIAL HepG2 Assay for GAL4 (Internal Marker) (AID 2282976). The note with it: HepG2 Attagene TRANS GAL4 internal marker reporter. An outline of the steps: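 Liver HepG2 line bearing multiplexed GAL4-UAS reporter constructs; 24 h chemical treatment. Transcripts were quantified as fluorescent fragments on capillary electrophoresis after RT-PCR and HpaI cut, with activity fitted upward from DMSO.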

Assay [17] concerns the target Nuclear receptor subfamily 4 group A member 2 (Homo sapiens) (UniProt P43354). Kind of assay: ATG_NURR1_TRANS: Attagene TRANS-FACTORIAL HepG2 Assay for human Nuclear Receptor Related Protein 1 (NURR1) (AID 2282985). Particulars: HepG2 Attagene TRANS reporter, mRNA readout. Summed up:
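HepG2 cells transiently transfected with GAL4-UAS reporter units and chimeric NR-Gal4 constructs; chemical exposure 24 h. Reporter mRNA quantified by RT-PCR, fluorescent labelling and capillary electrophoresis; gain of signal fitted relative to DMSO baseline.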

Assay [18] deals with Nuclear receptor subfamily 1 group I member 3 (Homo sapiens) (UniProt Q14994). Kind of assay: ATG_CAR_TRANS: Attagene TRANS-FACTORIAL HepG2 Assay for human Constitutive Androstane Receptor (CAR) (AID 2282969).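 Further: activators raise reporter mRNA above DMSO so AC50 marks induction.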 Particulars: HepG2 Attagene TRANS-FACTORIAL CAR reporter. Summed up:
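HepG2 cells transiently transfected with multiplexed GAL4-UAS reporter units expressing chimeric NR-Gal4 proteins; compound exposure 24 h. Reporter mRNA measured by RT-PCR, 6-FAM labelling, HpaI digestion and capillary electrophoresis; gain-of-signal fitted against DMSO baseline.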

Assay [19] concerns the target Bile acid receptor (Homo sapiens) (UniProt Q96RI1). Briefly: ATG_FXR_TRANS: Attagene TRANS-FACTORIAL HepG2 Assay for Farnesoid X Receptor (FXR) (AID 2282979).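 Further: hits raise reporter mRNA above DMSO so AC50 marks FXR activation.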 Particulars: HepG2 Attagene TRANS FXR-GAL4 reporter transcription. An outline of the steps: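 After 24 h chemical treatment of transfected HepG2 cells, GAL4-UAS reporter transcripts driven by an exogenous FXR-GAL4 fusion were measured by RT-PCR and capillary electrophoresis. Increases over DMSO were fitted.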

A short description of assay [20]: ATG_VDRE_CIS: Attagene CIS-FACTORIAL HepG2 Assay for human Vitamin D Receptor Element (VDRE) (AID 2282968; active means hit-call score of the fitted dose curve at least 0.9, where 1 is the maximum; inactive means score below 0.9). The note with it: HepG2 VDRE cis-reporter transcription, actives raise or lower the signal. Summed up:
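HepG2 cells transiently transfected with cis-element reporter units, dosed 24 h; reporter mRNA measured by RT-PCR, 6-FAM labeling, HpaI digestion and capillary electrophoresis. Activity fitted bidirectionally against DMSO baseline.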

The structures appear in SMILES notation. Records with an inconclusive call do not appear. Calls of active or inactive are those of the source. How the source made its calls, unless noted: active means hit-call score of the fitted dose curve at least 0.9, where 1 is the maximum; inconclusive means response in the unintended direction; inactive means score below 0.9.

Steroid hormone receptor ERR1 (Homo sapiens), sequence (P11474 whole entry, looked up, the tested form may be a part): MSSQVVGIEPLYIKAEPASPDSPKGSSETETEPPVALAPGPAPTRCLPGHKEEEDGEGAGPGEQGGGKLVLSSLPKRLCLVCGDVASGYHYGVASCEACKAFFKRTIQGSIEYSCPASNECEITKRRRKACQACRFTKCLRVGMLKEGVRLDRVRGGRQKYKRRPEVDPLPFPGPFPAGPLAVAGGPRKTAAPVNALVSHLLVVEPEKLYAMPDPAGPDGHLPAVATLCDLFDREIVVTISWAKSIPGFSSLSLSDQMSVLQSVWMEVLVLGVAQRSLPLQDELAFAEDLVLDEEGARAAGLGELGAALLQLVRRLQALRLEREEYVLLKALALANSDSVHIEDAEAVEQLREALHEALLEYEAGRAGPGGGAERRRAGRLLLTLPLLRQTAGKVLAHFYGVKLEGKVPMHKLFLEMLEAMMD
Oxysterols receptor LXR-beta (Homo sapiens), sequence (P55055 whole entry, looked up, the tested form may be a part): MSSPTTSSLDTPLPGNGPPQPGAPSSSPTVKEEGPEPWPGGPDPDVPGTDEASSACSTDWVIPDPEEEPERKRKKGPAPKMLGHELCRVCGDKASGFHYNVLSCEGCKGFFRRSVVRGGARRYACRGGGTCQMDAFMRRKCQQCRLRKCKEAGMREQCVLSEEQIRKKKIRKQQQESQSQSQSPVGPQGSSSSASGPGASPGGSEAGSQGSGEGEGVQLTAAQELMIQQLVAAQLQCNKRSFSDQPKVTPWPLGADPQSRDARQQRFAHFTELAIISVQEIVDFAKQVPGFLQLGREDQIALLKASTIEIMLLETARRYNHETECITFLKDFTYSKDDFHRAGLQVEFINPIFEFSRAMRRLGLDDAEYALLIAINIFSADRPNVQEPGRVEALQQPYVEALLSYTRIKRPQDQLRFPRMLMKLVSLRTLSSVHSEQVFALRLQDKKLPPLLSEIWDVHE
X-box-binding protein 1 (Homo sapiens), sequence (P17861 whole entry, looked up, the tested form may be a part): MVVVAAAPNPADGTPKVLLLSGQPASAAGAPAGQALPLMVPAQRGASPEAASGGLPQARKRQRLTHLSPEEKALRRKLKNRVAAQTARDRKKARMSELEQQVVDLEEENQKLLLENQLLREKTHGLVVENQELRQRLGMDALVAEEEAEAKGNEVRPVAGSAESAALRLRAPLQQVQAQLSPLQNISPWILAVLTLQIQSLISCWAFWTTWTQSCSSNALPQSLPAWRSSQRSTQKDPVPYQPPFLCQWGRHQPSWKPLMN
Bile acid receptor (Homo sapiens), sequence (Q96RI1 whole entry, looked up, the tested form may be a part): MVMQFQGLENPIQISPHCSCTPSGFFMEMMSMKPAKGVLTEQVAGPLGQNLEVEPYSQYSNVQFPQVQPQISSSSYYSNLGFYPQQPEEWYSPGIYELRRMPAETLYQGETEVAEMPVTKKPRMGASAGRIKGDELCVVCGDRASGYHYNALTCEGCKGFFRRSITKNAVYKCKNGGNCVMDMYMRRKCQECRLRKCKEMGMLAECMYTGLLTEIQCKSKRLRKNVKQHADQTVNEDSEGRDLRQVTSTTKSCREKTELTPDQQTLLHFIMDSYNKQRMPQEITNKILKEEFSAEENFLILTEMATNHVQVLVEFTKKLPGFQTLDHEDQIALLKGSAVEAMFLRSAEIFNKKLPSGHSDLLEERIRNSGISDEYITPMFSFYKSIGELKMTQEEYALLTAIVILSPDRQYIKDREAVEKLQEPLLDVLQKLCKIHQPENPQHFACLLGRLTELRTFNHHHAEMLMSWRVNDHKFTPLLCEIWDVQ
Nuclear receptor subfamily 4 group A member 2 (Homo sapiens), sequence (P43354 whole entry, looked up, the tested form may be a part): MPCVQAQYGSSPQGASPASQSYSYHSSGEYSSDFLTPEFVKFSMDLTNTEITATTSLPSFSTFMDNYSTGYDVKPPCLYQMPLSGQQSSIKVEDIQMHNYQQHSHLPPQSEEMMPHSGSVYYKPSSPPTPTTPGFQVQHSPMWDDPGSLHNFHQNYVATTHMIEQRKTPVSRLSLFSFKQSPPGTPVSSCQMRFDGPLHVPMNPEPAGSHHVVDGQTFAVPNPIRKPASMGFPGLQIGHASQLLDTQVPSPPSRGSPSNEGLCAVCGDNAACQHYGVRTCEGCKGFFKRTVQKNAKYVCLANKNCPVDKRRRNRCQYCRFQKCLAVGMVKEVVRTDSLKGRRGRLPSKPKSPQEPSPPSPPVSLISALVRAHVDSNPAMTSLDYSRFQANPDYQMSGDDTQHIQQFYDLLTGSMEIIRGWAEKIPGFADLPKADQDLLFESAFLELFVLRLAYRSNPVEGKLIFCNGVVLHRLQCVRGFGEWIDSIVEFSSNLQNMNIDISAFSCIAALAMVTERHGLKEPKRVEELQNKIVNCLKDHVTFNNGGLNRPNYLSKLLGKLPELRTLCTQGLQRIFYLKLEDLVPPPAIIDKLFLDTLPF
Transcriptional activator Myb (Homo sapiens), sequence (P10242 whole entry, looked up): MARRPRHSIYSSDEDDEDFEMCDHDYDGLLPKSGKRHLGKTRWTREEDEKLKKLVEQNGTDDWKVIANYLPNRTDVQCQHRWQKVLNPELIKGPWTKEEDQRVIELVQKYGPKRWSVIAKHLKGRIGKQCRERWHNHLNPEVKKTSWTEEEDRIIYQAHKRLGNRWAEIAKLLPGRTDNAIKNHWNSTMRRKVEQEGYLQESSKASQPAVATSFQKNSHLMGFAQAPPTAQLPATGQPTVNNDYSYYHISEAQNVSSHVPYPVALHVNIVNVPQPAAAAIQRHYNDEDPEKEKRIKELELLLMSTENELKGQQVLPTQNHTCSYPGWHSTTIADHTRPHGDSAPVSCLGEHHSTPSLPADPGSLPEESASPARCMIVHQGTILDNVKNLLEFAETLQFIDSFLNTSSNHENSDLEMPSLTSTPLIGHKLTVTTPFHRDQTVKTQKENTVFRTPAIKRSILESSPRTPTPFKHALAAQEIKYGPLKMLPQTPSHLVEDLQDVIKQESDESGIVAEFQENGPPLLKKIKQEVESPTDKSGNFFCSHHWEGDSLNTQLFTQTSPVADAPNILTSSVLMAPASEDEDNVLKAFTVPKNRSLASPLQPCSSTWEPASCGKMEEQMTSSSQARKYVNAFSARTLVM
Nuclear receptor subfamily 1 group I member 3 (Homo sapiens), sequence (Q14994 whole entry, looked up, the tested form may be a part): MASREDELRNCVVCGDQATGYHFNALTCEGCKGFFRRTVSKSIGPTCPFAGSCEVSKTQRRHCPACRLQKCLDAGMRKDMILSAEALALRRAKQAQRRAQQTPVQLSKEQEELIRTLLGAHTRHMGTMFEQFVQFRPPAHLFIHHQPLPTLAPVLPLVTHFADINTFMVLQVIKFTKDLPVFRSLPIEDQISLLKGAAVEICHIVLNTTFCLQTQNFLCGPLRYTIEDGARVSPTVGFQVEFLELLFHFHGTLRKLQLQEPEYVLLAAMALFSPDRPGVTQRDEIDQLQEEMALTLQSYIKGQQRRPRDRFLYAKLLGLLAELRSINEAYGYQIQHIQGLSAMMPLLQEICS
Oxysterols receptor LXR-alpha (Homo sapiens), sequence (Q13133 whole entry, looked up, the tested form may be a part): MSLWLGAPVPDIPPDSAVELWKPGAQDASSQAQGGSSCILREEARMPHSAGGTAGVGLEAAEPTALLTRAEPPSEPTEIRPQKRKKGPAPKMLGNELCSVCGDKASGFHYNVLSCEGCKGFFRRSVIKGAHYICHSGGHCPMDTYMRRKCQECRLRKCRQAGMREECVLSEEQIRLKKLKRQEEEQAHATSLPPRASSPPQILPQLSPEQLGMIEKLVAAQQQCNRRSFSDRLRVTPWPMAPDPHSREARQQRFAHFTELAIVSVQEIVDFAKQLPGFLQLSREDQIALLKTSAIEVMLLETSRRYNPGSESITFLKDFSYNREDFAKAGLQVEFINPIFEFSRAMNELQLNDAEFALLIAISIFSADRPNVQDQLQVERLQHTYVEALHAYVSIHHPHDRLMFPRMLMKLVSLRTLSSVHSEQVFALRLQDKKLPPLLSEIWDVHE
Glucocorticoid receptor (Homo sapiens), sequence (P04150 whole entry, looked up, the tested form may be a part): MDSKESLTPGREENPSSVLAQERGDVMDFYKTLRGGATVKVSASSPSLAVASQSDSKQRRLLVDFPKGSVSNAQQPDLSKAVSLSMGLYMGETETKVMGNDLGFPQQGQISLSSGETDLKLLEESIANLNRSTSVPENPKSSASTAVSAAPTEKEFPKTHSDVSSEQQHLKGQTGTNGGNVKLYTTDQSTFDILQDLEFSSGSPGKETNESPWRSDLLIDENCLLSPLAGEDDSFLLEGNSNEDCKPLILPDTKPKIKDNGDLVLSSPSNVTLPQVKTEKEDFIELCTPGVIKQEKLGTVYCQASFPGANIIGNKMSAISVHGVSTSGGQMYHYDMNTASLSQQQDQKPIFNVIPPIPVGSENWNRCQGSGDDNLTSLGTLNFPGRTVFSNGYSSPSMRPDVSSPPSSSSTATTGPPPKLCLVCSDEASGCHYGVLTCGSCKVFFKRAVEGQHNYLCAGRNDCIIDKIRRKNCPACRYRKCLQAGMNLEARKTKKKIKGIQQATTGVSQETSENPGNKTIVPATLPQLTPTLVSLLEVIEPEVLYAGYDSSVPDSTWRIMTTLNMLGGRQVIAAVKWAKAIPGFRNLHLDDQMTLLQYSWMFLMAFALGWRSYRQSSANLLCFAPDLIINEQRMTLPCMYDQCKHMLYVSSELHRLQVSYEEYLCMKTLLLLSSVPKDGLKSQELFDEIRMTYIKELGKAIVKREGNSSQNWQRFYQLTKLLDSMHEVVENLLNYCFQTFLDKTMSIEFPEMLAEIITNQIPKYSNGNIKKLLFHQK
Estrogen-related receptor gamma (Homo sapiens), sequence (P62508 whole entry, looked up, the tested form may be a part): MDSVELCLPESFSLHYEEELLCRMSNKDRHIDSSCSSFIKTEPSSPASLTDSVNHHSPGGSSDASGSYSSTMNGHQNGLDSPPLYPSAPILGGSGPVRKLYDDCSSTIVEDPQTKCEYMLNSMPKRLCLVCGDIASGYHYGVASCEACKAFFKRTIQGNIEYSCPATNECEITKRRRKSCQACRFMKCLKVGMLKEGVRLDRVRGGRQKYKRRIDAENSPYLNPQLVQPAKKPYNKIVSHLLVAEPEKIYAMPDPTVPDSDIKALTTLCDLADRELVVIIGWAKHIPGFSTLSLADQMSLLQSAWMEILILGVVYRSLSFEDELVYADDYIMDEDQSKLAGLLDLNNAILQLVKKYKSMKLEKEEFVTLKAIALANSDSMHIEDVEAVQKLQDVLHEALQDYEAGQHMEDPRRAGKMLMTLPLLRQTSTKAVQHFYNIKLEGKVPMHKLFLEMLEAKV

In the case of `CCCCCC/C=C/C=O`, the result in assay [1], in [2], in [3], in [4], in assay [5] and in assay [6] was inactive. In addition, the compound was called inactive in assay [7], in assay [8], in [9], in assay [10], in [11] and in assay [12].

Consider `COC=O`, for which the call in [1], in assay [2], in assay [5], in assay [7], in [9] and in assay [13] was inactive. The compound was called inactive in assay [10] and in assay [11].

Turning to `CCCCCCCCCCCCCCCC(=O)OCC`, the outcome in assay [1], in assay [2], in [14], in [15], in assay [4] and in [16] was inactive. In addition, the result in assay [6], in assay [7], in assay [8], in [10], in assay [17] and in assay [11] was inactive. In addition, the outcome in [12] was inactive.

Turning to `Cc1c(C)c([N+](=O)[O-])c(C(C)(C)C)c([N+](=O)[O-])c1C`, the compound was classed as inactive in [1], in assay [2], in assay [18], in assay [3], in assay [15] and in assay [4]. The compound was called inactive in assay [8], in assay [13], in assay [10], in assay [11] and in assay [12]. Moreover, the AC50 (in general, the concentration at which the activity in the assay is half-maximal) in assay [17] is 9.67 µM (active).

Regarding `O=Nc1ccc(O)cc1`, the compound was classed as inactive in [1], in assay [2], in assay [15], in assay [6], in [9] and in assay [13]. Further, the outcome in assay [10] and in [11] was inactive.

`CCCCCCC(O)CO` (configuration not stated): the outcome in [1], in assay [2], in assay [15], in [19], in assay [7] and in assay [9] was inactive. The compound was classed as inactive in assay [13], in assay [11] and in assay [12].

Turning to `Cc1ccc2c(c1)C(=O)c1ccccc1C2=O`, the compound was called inactive in [1], in assay [20], in [18], in assay [15], in [16] and in [7]. Moreover, the compound was called inactive in [8], in assay [9], in assay [13], in assay [10], in [17] and in assay [11]. For the same compound, the AC50 in [14] was 12.4 µM (active).

With `CCCCNc1ccc(NCCCC)c2c1C(=O)c1ccccc1C2=O`, the call in assay [1], in assay [20], in [14], in assay [15], in assay [4] and in assay [6] was inactive. For the same compound, the compound was classed as inactive in [19], in assay [7], in assay [9], in [13], in assay [10] and in assay [17]. Besides, the outcome in assay [11] and in [12] was inactive.

In the case of `CCc1ccc2c(c1)C(=O)c1ccccc1C2=O`, the result in assay [1], in [18], in [15], in [7], in assay [8] and in [13] was inactive. The compound was called inactive in assay [17] and in [12]. The AC50 was 11.6 µM (active) in assay [20] and 4.61 µM (active) in assay [14].

Turning to `CCCCCCCCc1ccc(Nc2ccc(CCCCCCCC)cc2)cc1`, the compound was called inactive in assay [1], in assay [3], in assay [15], in [4], in assay [5] and in [19]. In addition, the call in [7], in assay [9], in assay [10], in assay [17], in assay [11] and in assay [12] was inactive. Also, the AC50 in assay [20] was 19.8 µM (active).

The values are drawn from PubChem BioAssay (EPA / NIEHS).
